Test results as given in PubChem BioAssay AID2401 (Southern Research Specialized Biocontainment Screening …, 2010).
Screen size: about 2,200 compounds; about 530 (24%) were called active.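 How the source made its calls: active means inhibition above a set limit at one or more concentrations of the dose series; inactive means inhibition under that limit at every dose.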 A selection follows. Results with a measured potency or affinity are listed apart.

experiment: nmpC-GFP reporter counter-screen in S. Typhimurium, dose response, counter-screen for PhoP regulon inhibitor project, Salmonella Typhimurium, GFP fluorescence (AID 2401); conditions: 4 h; series mostly up to 150 µM; inhibition: at the top concentration;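 further: S. typhimurium with Mg-insensitive nmpC-GFP reporter grown at 10 µM Mg2+; drop in reporter fluorescence reflects general culture growth inhibition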

Row | Structure (SMILES) | inhibition
1 | CCOc1cc(S(=O)(=O)N2CCN(CC)CC2)ccc1Cl | -14.5% (inactive)
2 | c1ccc(-n2cnc3cc(NCc4ccncc4)ccc32)cc1 | -21% (inactive)
3 | CCCCn1c(/N=C/c2ccccc2NS(=O)(=O)c2ccc(C)cc2)nc2ccccc21 | 21.9% (inactive)
4 | CCN(CC)C(=O)CP(=O)(c1ccccc1)c1ccccc1 | -19.4% (inactive)
5 | O=c1[nH]c(CSc2nnc(NCCCN3CCOCC3)s2)nc2cc(Cl)ccc12 | -2.07% (inactive)
6 | O=C(CSCc1cccc(CSCC(=O)Nc2ccc3ccccc3c2)n1)Nc1ccc2ccccc2c1 | -7.19% (inactive)
7 | CCN(CC)S(=O)(=O)c1ccc2c(c1)nc(SCC(=O)N1CCOCC1)n2-c1ccccc1OC | -29.7% (inactive)
8 | CCCc1cc(-c2nc(N)ncc2-c2ccc3c(c2)OCCCO3)c(O)cc1OC | -6.75% (inactive)
9 | O=S(=O)(c1ccc(S(=O)(=O)N2CCN(C/C=C/c3ccccc3)CC2)cc1)N1CCCC1 | -7.27% (inactive)
10 | c1ccc(CNc2nc(N3CCN(Cc4ccccc4)CC3)nc3ccccc23)cc1 | 15.1% (inactive)
11 | CCN1CCN(c2oc(COc3ccc(Cl)cc3)nc2C#N)CC1 | -11.3% (inactive)
12 | COc1ccc(NC(=O)C(Sc2nnc(-c3ccncc3)n2-c2ccccc2C)c2ccccc2)cc1Cl (configuration not stated) | 39.3% (inactive)
13 | Cc1ccc(S(=O)(=O)NC2c3cccc4cccc(c34)C2Sc2n[nH]c(N)n2)cc1 (configuration not stated) | -1.11% (inactive)
14 | Cc1ccc(S(=O)(=O)N2C(=O)CCC2C(=O)N2CCN(C)CC2)cc1 (configuration not stated) | -6.94% (inactive)
15 | Cc1cccc(C=Nc2ccc3c(c2)oc2ccccc23)c1O | 2.82% (inactive)
16 | COc1ccc2cc(C)c3nnc(SCC(=O)Nc4nc(-c5ccccc5)cs4)n3c2c1 | -14.2% (inactive)
17 | c1ccc2cc(CSCc3nc4ccccc4[nH]3)ccc2c1 | 21.6% (inactive)
18 | CN(C(=O)c1ccc2c(c1)OCO2)C1(C(=O)NC2CCCCC2)CCCCC1 | -27.6% (inactive)
19 | CC(=O)Nc1ccc(C(=O)Nc2nc(-c3cc(C)n(Cc4ccccc4)c3C)cs2)cc1 | 17.5% (inactive)
20 | O=C(CSc1nc2ccccc2o1)Nc1ccc(N2CCOCC2)c(Cl)c1 | 10.2% (inactive)
21 | N#Cc1nc(-c2ccco2)oc1NCCCN1CCOCC1 | -4.28% (inactive)
22 | N#C/C(=C\c1c(Cl)cccc1Cl)c1nc2ccccc2[nH]1 | -16.6% (inactive)
23 | S=C(NN=C1C2CC3CC(C2)CC1C3)Nc1ccccc1 | -8.54% (inactive)
24 | C=CCNc1ncnc2c1[nH]c1ccc(C)cc12 | 37% (inactive)

Row | Structure (SMILES) | inhibition
25 | Cc1ccc2[nH]c3c(NCc4ccccc4)ncnc3c2c1 | -8.46% (inactive)
26 | COc1cccc(-c2nnc(SCC(=O)Nc3ccc(OC)c(OC)c3)n2N)c1 | 8.89% (inactive)
27 | Cc1ccc(C=Nc2ccccc2C(N)=O)s1 | 19.4% (inactive)
28 | CC1(C)CC(=O)C=C(Nc2ccc(Br)cn2)C1 | -21.7% (inactive)
29 | Cc1ccc(NC(=S)NCc2cccnc2)cc1 | -17.2% (inactive)
30 | S=C(NCc1cccnc1)Nc1cccc(Cl)c1 | 8.84% (inactive)
31 | OC(COCc1cccs1)CN1CCN(c2ccccn2)CC1 (configuration not stated) | -21.3% (inactive)
32 | Cc1oc(CC(C)C)c(CN)c1C(=O)O | -14.3% (inactive)
33 | Cc1nc(N)sc1Cc1ccc2c(c1)OCO2 | 24.2% (inactive)
34 | CC(=O)Nc1cccc(OCC(=O)Nc2ccc(F)cc2)c1 | -31.6% (inactive)
35 | CC(=O)Nc1cccc(OC(=O)c2ccoc2C)c1 | -30.2% (inactive)
36 | CCN(CC)c1nc2n(c(=O)n1)CCO2 | -33.8% (inactive)
37 | Cc1ccccc1Nc1nc(-c2sc(NC(=O)c3cccc(Cl)c3)nc2C)cs1 | 17% (inactive)
38 | Cc1cc(O)ccc1Nc1nc2ccccc2nc1Nc1ccc(O)cc1C | 33.7% (inactive)
39 | Cc1ccc(O)c(-c2cc(-c3cccc(F)c3)n[nH]2)c1 | 27.2% (inactive)
40 | C=CCNC(=O)C(=O)NN=C1CCN(C)CC1 | -26.4% (inactive)
41 | N#CCOC(=O)c1sccc1-n1cccc1 | -11.9% (inactive)
42 | O=C(Cc1ccccc1)Nc1cccc(N2C(=O)C=CC2=O)c1 | 30.8% (inactive)
43 | Cc1ccc(C2NNC(=O)C2NC(=O)c2ccccc2)cc1 (configuration not stated) | -23.9% (inactive)
44 | Cc1ccc(-c2nnn(CC(=O)Nc3ccccc3-c3ccccc3)n2)c(-n2cnnn2)c1 | 1.9% (inactive)
45 | Cc1cc(Nc2ccc(Cl)cc2)nc(N)n1 | 32.1% (inactive)
46 | CC(C)(C)c1nn(-c2ccccc2)c2[nH]c(=O)c(CNCc3ccco3)cc12 | -17.9% (inactive)
47 | CC1(C)SC(=S)N(NC(=O)Nc2ccccc2)C1N(O)C(=O)Nc1ccccc1 (configuration not stated) | -13.4% (inactive)
48 | Cc1ccc(Nc2cc(C)nc3nc(C)nn23)cc1 | -17.3% (inactive)

Row | Structure (SMILES) | inhibition
49 | COc1ccc2c(c1)cc1n2CCN2CCCN=C12 | 13.7% (inactive)
50 | O=P(Cc1cc[n+]([O-])cc1)(c1ccccc1)c1ccccc1 | -29.2% (inactive)
51 | CCOC(=O)CCCNC(=O)COC(=O)CCC(=O)c1ccc(F)cc1 | 3.03% (inactive)
52 | CCCCn1cnc2c(cnn2-c2ccc(F)cc2)c1=O | -17.3% (inactive)
53 | Cc1cccnc1NC(=O)CCCN1C(=O)c2ccccc2C1=O | 6.01% (inactive)
54 | O=C(CCN1C(=O)COc2ccccc21)NCCN1CCOCC1 | -16.8% (inactive)
55 | COc1cccc(/C=N/n2c(C)nc3ccccc32)c1OC | -14% (inactive)
56 | Cc1ccc(-n2c(C)cc(-c3csc(N)n3)c2C)cc1 | 39.9% [at 75 µM] (inactive)
57 | Cc1cc(-c2csc(N)n2)c(C)n1C | 23.3% (inactive)
58 | Nc1nc(-c2ccc(Br)cc2)cs1 | -12.1% (inactive)
59 | NC(N)=Nc1nc(C2COc3ccccc3O2)cs1 (configuration not stated) | 35.6% (inactive)
60 | CN(C(=O)C1CCOC1)c1nnc(-c2ccccn2)s1 (configuration not stated) | -15.8% (inactive)
61 | COc1ccc(-c2cc(C(=O)Nc3cc(C)n(Cc4ccc(Cl)cc4)n3)no2)cc1OC | -13.3% (inactive)
62 | COc1cc(S(=O)(=O)N2CCCCC2)ccc1NC=O | -0.23% (inactive)
63 | CC1(C)CC2CC(C)(CN2C(=O)COC(=O)c2n[nH]c(=O)c3ccccc23)C1 (configuration not stated) | -15.4% (inactive)
64 | O=C1Nc2ccccc2C12OCC1(CO2)COC2(OC1)C(=O)Nc1ccccc12 (configuration not stated) | 15.1% (inactive)
65 | NCCCCCc1nnc(SCc2ccc(Cl)cc2Cl)o1 | 16.6% (inactive)
66 | O=C(Nc1ccc(O)cc1)c1cc2n(n1)C(C(F)(F)F)CC(c1ccco1)N2 (configuration not stated) | -2.81% (inactive)
67 | O=C(c1cc(-c2cccs2)nc2ccccc12)N1CCN(c2ccccc2O)CC1 | 16.9% (inactive)
68 | O=C(O)CCc1nn2c3ccccc3n(CCN3CCCCC3)c2nc1=O | -3.63% (inactive)
69 | Cc1ccc(Nc2cc(=O)[nH]c(=O)[nH]2)c(C)c1 | 24.1% (inactive)
70 | O=C(O)C1CCC(N2C(=O)C3CCCCC3C2=O)CC1 (configuration not stated) | -2.47% (inactive)
71 | Cc1cc(C(=O)CSc2nnnn2C)c(C)n1-c1ccc2c(c1)OCCO2 | -3.11% (inactive)
72 | Cc1ccc(-c2cc(C(=O)Nc3nccs3)c3ccccc3n2)o1 | 15.4% (inactive)

Row | Structure (SMILES) | inhibition
73 | O=C(OCc1ccccc1)Oc1cncc(C(=O)O)c1 | 3.03% (inactive)
74 | C=COC(=O)CSc1snc(SCC(=O)OC)c1C#N | -0.38% (inactive)
75 | C=CCSc1ncnc2sc(C)c(C)c12 | 2.54% (inactive)
76 | COc1ccc(NC(=O)CCNS(=O)(=O)c2ccc3c(c2)CCC(=O)N3)cc1 | -5.16% (inactive)
77 | CN1CCCC(OC(=O)c2ccc3c(c2)OCCO3)C1 (configuration not stated) | -6.95% (inactive)
78 | N#Cc1ccc(N=c2ssnc2Cl)cc1 | -3.37% (inactive)
79 | CC(C)(C)n1ncc2c(=O)n(CC(=O)Nc3ccc4c(c3)OCO4)cnc21 | 0.07% (inactive)
80 | N=c1n(CC(=O)c2ccc([N+](=O)[O-])cc2)c2ccccc2n1Cc1ccccc1 | -6.91% (inactive)
81 | Cc1ccccc1Cn1c(=N)n(CC(=O)c2ccco2)c2ccccc21 | -25% (inactive)
82 | Cc1ccc(/C=C/c2ccc(=O)n(Cc3ccccc3Cl)n2)cc1 | -10.7% (inactive)
83 | COc1ccc(-n2c(=O)c3ccccc3n(CC(=O)Nc3cc(C)on3)c2=O)cc1OC | -20.3% (inactive)
84 | Cc1cc(-c2c(C)n([O-])c(C)c(C)[n+]2=O)ccc1F | -19% (inactive)
85 | CCOC(=O)c1ccccc1C(=O)N1CCOCCOCCOCC1 | -15.8% (inactive)
86 | CCOC(=O)c1c(-c2ccc(C)o2)csc1N | -7.66% (inactive)
87 | COc1ccc(C(=O)Nn2c(SCC(=O)N3CCC(C)CC3)nc3ccccc3c2=O)cc1 | -0.43% (inactive)
88 | Cc1ccc2nc(C)c(CN3CCN(c4ccc([N+](=O)[O-])cc4Cl)CC3)n2c1 | 12.8% (inactive)
89 | Cc1ccc(NS(=O)(=O)c2ccc(N3C(=O)CCC3=O)cc2)cc1 | -30.7% (inactive)
90 | O=S(=O)(Nc1ccc2c(c1)nc1n2CCN(Cc2ccccc2)C1)c1ccc(F)cc1 | -2.47% (inactive)
91 | CSc1cccc(NC(=O)COc2cccc3ccccc23)c1 | 6.13% (inactive)
92 | O=S(=O)(NC1=NCCCCC1)c1cccs1 | -13.8% (inactive)
93 | O=C1CSc2ccccc2N1Cc1ccc(F)cc1 | -25.6% (inactive)
94 | O=C(c1ccccc1S(=O)(=O)NCc1ccccc1)N1CCCC1 | -22.7% (inactive)
95 | COc1ccc(C2CC(c3ccccc3)=NN2c2ccc(/C=N/NC(=O)c3ccncc3)cc2)cc1 (configuration not stated) | 16.4% (inactive)
96 | NC(=O)c1c(N)sc2c1CCCCC2 | 12.1% (inactive)

Row | Structure (SMILES) | inhibition
97 | CCOC(=O)C1=C(C)NC(=S)NC1c1ccc(OC(=O)c2ccco2)cc1 (configuration not stated) | -2.57% (inactive)
98 | Cn1c(C(O)c2ccc(Br)cc2)nc(Cl)c1Cl (configuration not stated) | -2.83% (inactive)
99 | CN(C)C=NC(=O)c1[nH]c2ccc(Cl)cc2c1-c1ccccc1 | -5.43% (inactive)
100 | Clc1ccc(OCCN2CCN(c3ncnc4sccc34)CC2)cc1 | -6.81% (inactive)
101 | N[C@H](CSCc1ccccc1)C(=O)Nc1ccc([N+](=O)[O-])cc1 | -8.41% (inactive)
102 | O=C(Cc1ccc(Cl)cc1)NNS(=O)(=O)c1ccc([N+](=O)[O-])cc1 | 0% (inactive)
103 | O=C(O)CCCCCN1C(=O)c2ccc(C(=O)O)cc2C1=O | -20.1% (inactive)
104 | CCOC(=O)c1c(C)[nH]c(C)c1C(=O)CSc1ncccn1 | -16.1% (inactive)
105 | COc1ccc(NC(=O)CSc2nccn2-c2ccccc2)cc1 | -15.4% (inactive)
106 | COc1cc(OC)c(NC(=O)Nc2ccc(OC)c(OC)c2)cc1Cl | 10.1% (inactive)
107 | O=[N+]([O-])c1nn(-c2cccc(Cl)c2)n(O)c1=NCc1cccnc1 | 5.14% (inactive)
108 | O=c1c(Cl)c(Cl)cnn1-c1ccccc1 | 18.9% (inactive)
109 | CC1(C)CC(=O)C(C=Nc2ccc(Cl)cn2)=C(O)C1 | 7.22% (inactive)
110 | Cn1cccc1CC(=O)NNC(=S)Nc1ccc(Cl)cc1 | 8.8% (inactive)
111 | Cc1cn([C@H]2C[C@H](N=[N+]=[N-])[C@@H](CO)O2)c(=O)[nH]c1=O | -4.31% (inactive)
112 | Cc1c(C)n(Cc2ccccc2)c2ncnc(NN)c12 | 9.09% (inactive)
113 | CCOCc1nnc(NC(=O)COC)s1 | -6.16% (inactive)
114 | O=c1c2ccccc2nnn1Cc1ccccn1 | 4.75% (inactive)
115 | c1ccc(Oc2cc(-c3ccccc3)ncn2)cc1 | -7.11% (inactive)
116 | Oc1ccccc1NCC(O)Cn1ccc2ccccc21 (configuration not stated) | 15.1% (inactive)
117 | Cc1ccc2nc(Cc3ccc(N)cc3)[nH]c2c1 | 29.3% (inactive)
